These results are taken from PubChem BioAssay (NCI).

Each structure is given as a SMILES string. Several values for one entry are separate records, joined by “and”; a condition that tells them apart may be missing. Equal values may be shown once. This is part of a sample that, as a whole, favours compounds with a hit. Of some 83,000 tested, about 20% had one in any assay.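 Activity criterion: percent growth below 10, measured after cells in 96-well plates were exposed to a single compound concentration for 48 hours.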 Values without a mark were called inactive. Activity calls are given as the source filed them.

The experiment relates to MDA-MB-468 breast. Kind of experiment: NCI-60 one-dose screen, 48 h (100 = growth as untreated, 0 = no growth, -100 = all killed). Particulars: 10 µM unless noted.
In the case of `CCOc1ccc2c(S(=O)(=O)O)cccc2c1[N+](=O)[O-]`, the growth is 104% and 106%.

Regarding `Cc1c([N+](=O)[O-])cc(C(C)(C)C)cc1[N+](=O)[O-]`, the growth is 90.6%.

As for `CN1C(=O)N(C)C2C1NN=c1s/c(=C\c3ccccc3F)c(=O)n12` (stereo not given), the growth is 11.6%.

Consider `O=C(NCCCN1CCN(CCCNC(=O)C2CCCCC2)CC1)C1CCCCC1`, for which the growth is 110%.

With `O=C(Nc1ccccc1F)Nc1ccccc1Cl`, the growth is 76%.

Take `COc1ccc(-c2cn3c(-c4ccc(OC)cc4)cnc3c(Oc3ccc4c(C)cc(=O)oc4c3)n2)cc1`: the growth was 43.9%.

`CN(C)CCNC(=O)c1ccc(-c2nc3ccc4[nH]ncc4c3c3c2COCC3)cc1`: the growth is -54.5% (active).

`C[C@H]1OCC2(CCN(c3cnc(C(=O)Nc4cc(F)cc5cccnc45)cn3)CC2)[C@H]1N`: the growth is -4.2% (active).

In the case of `COc1ccc(-c2ccc(O)c(C(=O)/C=C/c3cc(OC)c(OC)c(OC)c3)c2)cc1`, the growth was 85.2%.

`CC(C)(C)n1cc(-c2ccnc(NCCNS(=O)(=O)c3ccc(F)cc3)c2)c(-c2cccc(O)c2)n1`: the growth is 8.72% (active).

On to `C#CCNC(=O)[C@H](Cc1ccccc1)NC(=O)[C@]12CC[C@@H](C(=C)C)[C@@H]1[C@H]1CC[C@@H]3[C@@]4(C)CCC(=O)C(C)(C)[C@@H]4CC[C@@]3(C)[C@]1(C)CC2`, for which the growth was 63.7%.

In the case of `CCN(CC)CCn1c2ccc(OC)cc2c2sc3cc(OC)ccc3c(=O)c21`, the growth was 14.5%.

As for `COc1ccc(/C(=N\O)c2cc(C)c(OC)c(C)c2)cc1O`, the growth is 44.4%.

In the case of `Cc1ccc(O)c(C(=O)O)c1`, the growth is 106%.

Consider `COc1ccc(C2=Nc3c(C)nn(-c4ccccc4)c3NC(c3ccc(Oc4ccnc5cc(Cl)ccc45)c(OC)c3)C2)cc1` (stereo not given), for which the growth was 80.3%.

Turning to `COC(=O)C1CCCN(S(=O)(=O)/N=C2\NC(=O)NC2=C(Cl)Cl)C1` (stereo not given), the growth is 32.8%.

With `CC(=O)n1cc([C@H]2CC[C@H](c3cn(C(C)=O)c4ccccc34)c3c2[nH]c2ccccc32)c2ccccc21`, the growth was 92.9%.

As to `Cc1cc2c(cc1[N+](=O)[O-])NC(CNC(C)C)CC2` (stereo not given), the growth was 83.3%.

Take `Cc1n[nH]c(C)c1-c1c(C)n[nH]c1C`: the growth is -0.751% (active).

`COc1ccc(N=c2nc3sc4cc(Cl)ccc4n3c(N)c2C#N)cc1`: the growth was -7.79% (active).

Regarding `CCCCCN(CCCCC)C(C)C(O)c1ccc2cc(Cl)c3ccccc3c2c1` (stereo not given), the growth was 91%.

`CCCc1c(CC)c(=N)c2ccccc2n1C`: the growth is 58.7%.

For `N#Cc1cc(-c2nc3ccccc3s2)c(=O)n(NS(=O)(=O)c2ccc(Cl)cc2)c1N`, the growth is 99.6%.

Regarding `CCCCNC(=O)Oc1ccc(/C(=C(\C)c2ccc(Cl)cc2)c2ccc(OCCN(CC)CC)cc2)cc1`, the growth is 71.8%.

As for `CC1(C)CC2=C3C=C[C@@H]4[C@@]5(C)CC[C@H](O)C(C)(C)[C@@H]5CC[C@@]4(C)[C@]3(C)CC[C@@]2(C(=O)O)CC1=O`, the growth is 81.4%.

As to `CNCCCOc1c(Br)cc(CCNC(=O)/C(Cc2cc(Br)c(OC)c(Br)c2)=N/O)cc1Br`, the growth is 3.11% (active).

As to `Cc1cc(NCc2cc(Nc3ccnc4cc(Cl)ccc34)ccc2F)nc(N2CCCC2)n1`, the growth is -35.4% (active).

Regarding `COc1cccc(NC(=O)c2sc3nc4c(cc3c2N)CN(Cc2ccccc2)CC4)c1`, the growth is 64.4%.

With `NC(=NCCCOc1ccc(F)cc1)Nc1ccc(I)cc1`, the growth was 27.8%.

Turning to `C#CC[C@@H]1C[C@]2(C)[C@H]3CC[C@@H]4[C@H]5C(C(=C)C)CC[C@]5(C(=O)NCCCN5CCN(CCCN)CC5)CC[C@@]4(C)[C@]3(C)CC[C@H]2C(C)(C)[C@H]1OC(C)=O` (stereo not given in full), the growth is -76.5% (active).

Consider `Cc1ccc(C23CCC(=O)N2CCc2cncn23)cc1` (stereo not given), for which the growth was 85.2%.

As for `N=C(N)c1ccc(-c2ccc(-c3ccc4ccccc4c3)s2)s1`, the growth was -16.3% (active).

Consider `O=C(NCCN1CCC(O)CC1)c1cc2c(o1)C(=O)c1ccccc1C2=O`, for which the growth is -85.8% (active).

For `COc1ccc(Nc2nnc(-c3ccc(OC)c(OC)c3)o2)cc1`, the growth was 90.8%.

In the case of `O=C1C=CC(=O)N1c1ccc2ccccc2c1`, the growth is 51.3% and 62.7%.

For the compound `C=C(C)CCC(C)N1CCC(N2CCC(C(=O)NCCc3ccccc3)CC2)CC1` (stereo not given), the growth is 48.4%.

On to `O=C(Nc1nc2ccc([N+](=O)[O-])cc2s1)Nc1ccccc1Br`, for which the growth is 33.2%.

For the compound `N/N=C(\C(=N\N)c1ccccc1)c1ccccc1`, the growth was 94%.

For the compound `C[C@H](C(=O)N[C@@H](Cc1ccc(-c2ccccc2)cc1)C(=O)NC1CC(C)(C)N(C)C(C)(C)C1)c1ccc(-c2ccccc2)c(F)c1`, the growth is -86.5% (active).

Turning to `O=c1c2cc(F)ccc2sc2c(Nc3cccnc3)nc3ccccc3c12`, the growth is 76.4%.
